From PubChem BioAssay (EPA / NIEHS) come the findings set out here.

Activity calls are given as the source filed them. The calls were made as follows: active = hit-call score of the fitted dose curve at least 0.9, where 1 is the maximum; inactive = score below 0.9.

Assay [1] is described as follows: ATG_CRE_CIS: Attagene CIS-FACTORIAL HepG2 Assay for human cAMP Responsive Element (CRE) binding protein 3 (AID 2282926). As to conditions: HepG2 CRE cis-reporter, Attagene multiplexed mRNA; actives raise or lower the signal. Summed up:
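We dosed HepG2 cells bearing multiple cis-promoter reporter units for 24 h and measured reporter mRNA by RT-PCR with capillary electrophoresis detection. Bidirectional concentration-response fitting used DMSO as negative control.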

Assay [2] addresses CCAAT/enhancer-binding protein beta (Homo sapiens) (UniProt P17676). The assay can be described thus: ATG_C_EBP_CIS: Attagene CIS-FACTORIAL HepG2 Assay for human CCAAT/Enhancer Binding Protein (C/EBP) beta (AID 2282927). As to conditions: HepG2 Attagene cis-factorial transcription factor reporter; actives raise or lower the signal. In a few lines:
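Chemical-treated HepG2 cells (24 h) bearing cis-regulated reporter constructs were processed for total RNA, then reverse transcription, PCR amplification, fluorescent primer extension and fragment analysis; gain- and loss-of-signal were fitted against DMSO.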

Assay [3] is described as follows: ATG_CMV_CIS: Attagene CIS-FACTORIAL HepG2 Assay for human CMV (Internal Marker) (AID 2282928).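 Also: endpoint acts as a background internal control marker rather than a target.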 As to conditions: HepG2 CMV promoter reporter, transcription factor profiling; actives raise or lower the signal. In a few lines:
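HepG2 cells transiently transfected with multiple cis-regulated reporter units; 24 h compound exposure. Reporter mRNA quantified by RT-PCR, 6-FAM primer-extension labeling, HpaI digestion and capillary electrophoresis; bidirectional fitting against DMSO baseline.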

A short description of assay [4]: ATG_DR4_LXR_CIS: Attagene CIS-FACTORIAL HepG2 Assay for human Liver X Receptor (LXR), DR4 submotif (AID 2282929). The conditions noted are these: HepG2 Attagene DR4 cis-reporter, mRNA transcription; actives raise or lower the signal. Summed up:
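Total RNA from 24 h-treated, MRTU-transfected HepG2 cells underwent reverse transcription, PCR, fluorescent primer extension and restriction digestion before capillary electrophoresis. Both increases and decreases in reporter signal were fitted against DMSO.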

The target in assay [5] is Aryl hydrocarbon receptor (Homo sapiens) (UniProt P35869). The assay can be described thus: ATG_Ahr_CIS: Attagene CIS-FACTORIAL HepG2 Assay for human Aryl Hydrocarbon Receptor (Ahr) (AID 2282930). As to conditions: HepG2 AhR cis-factorial reporter transcription; actives raise or lower the signal. Summed up: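 Following 24 h of chemical dosing, transfected HepG2 liver cells with cis-driven reporter units were lysed for RNA; reporter mRNA was quantified via RT-PCR and capillary electrophoresis, and responses fitted bidirectionally from DMSO.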

Assay [6] can be described thus: ATG_AP_1_CIS: Attagene CIS-FACTORIAL HepG2 Assay for human Activator Protein 1 (AP-1) (AID 2282931). As to conditions: HepG2 Attagene cis-factorial AP-1 reporter mRNA; actives raise or lower the signal. In a few lines: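 HepG2, transient cis-reporter transfection; 24 h; readout RT-PCR/CE fluorescence; DMSO baseline, gain and loss fitted.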
The nature of assay [7]: ATG_AP_2_CIS: Attagene CIS-FACTORIAL HepG2 Assay for human Activator Protein 2 (AP-2) (AID 2282932). The conditions noted are these: HepG2 AP-2 cis-reporter, Attagene transcription factor profiling; actives raise or lower the signal. In a few lines: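 Bidirectional curve fitting against DMSO was applied to reporter mRNA signals from HepG2 cells 24 h after dosing. Cis-promoter reporter units, transiently transfected, were read by RT-PCR plus capillary electrophoresis.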

A short description of assay [8]: ATG_BRE_CIS: Attagene CIS-FACTORIAL HepG2 Assay for human Bone Morphogenetic Protein (BMP) Response Element (BRE) (AID 2282933). The conditions noted are these: HepG2 BMP response element reporter, Attagene transcription factor profiling; actives raise or lower the signal. Summed up:
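Multiplexed cis-reporter assay, HepG2, 24 h exposure. mRNA from reporter units quantified via RT-PCR/CE; DMSO baseline; bidirectional curve fit.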

In assay [9] the target is Transcription factor E2F1 (Homo sapiens) (UniProt Q01094). The assay can be described thus: ATG_E2F_CIS: Attagene CIS-FACTORIAL HepG2 Assay for human E2F Transcription Factor 1 (AID 2282935). As to conditions: HepG2 Attagene cis-reporter, E2F reporter RNA transcripts; actives raise or lower the signal. Summed up: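 Multiplexed cis-reporter assay: HepG2, transient transfection, 24 h dosing, mRNA quantitation by labeled RT-PCR and CE.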

Assay [10] is described as follows: ATG_M_61_CIS: Attagene CIS-FACTORIAL HepG2 Assay for M61 Transcription Factor (Internal Marker) (AID 2282937). The conditions noted are these: HepG2 Attagene CIS-FACTORIAL M61 internal marker reporter; actives raise or lower the signal. In a few lines:
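Transfect HepG2 with MRTUs; dose 24 h; isolate RNA; reverse-transcribe with DNase I treatment; PCR-amplify, FAM-label and cut with HpaI for 2 h at 37 C; resolve by CE. Bidirectional fitting against DMSO.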

Assay [11] in a line: ATG_EGR_CIS: Attagene CIS-FACTORIAL HepG2 Assay for human Early Growth Response 1 (EGR1) (AID 2282938). As to conditions: HepG2 Attagene CIS-FACTORIAL EGR reporter mRNA; actives raise or lower the signal. In a few lines:
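After a 24 h treatment of transiently transfected HepG2 cells, total RNA was reverse-transcribed and reporter sequences PCR-amplified, labelled and run on capillary electrophoresis. Reporters sit under cis-regulatory promoters sensing endogenous factors.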

Assay [12] addresses Retinoic acid receptor alpha (Homo sapiens) (UniProt P10276). The assay can be described thus: ATG_DR5_RAR_CIS: Attagene CIS-FACTORIAL HepG2 Assay for human Retinoic Acid Receptor Alpha (RARE), DR5 submotif (AID 2282934).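 As to AC50: reporter responds to endogenous RAR alpha beta and gamma in HepG2 not RARA alone.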 The conditions noted are these: HepG2 Attagene cis-factorial RARE DR5 reporter, mRNA; actives raise or lower the signal. In a few lines:
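Transfected HepG2 reporter cells are exposed to chemicals for 24 h. Then RNA is extracted and the DR5 element reporter transcript is measured by RT-PCR and capillary electrophoresis, with bidirectional curve fitting relative to DMSO.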

The nature of assay [13]: ATG_E_Box_CIS: Attagene CIS-FACTORIAL HepG2 Assay for human Enhancer Box (E-box) (AID 2282936). The conditions noted are these: HepG2 E-box cis-reporter transcription, actives raise or lower the signal. In a few lines: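 Multiplexed CIS reporter system in transiently transfected HepG2 cells measures native transcription factor activity. Reporter RNA after 24 h exposure is profiled by RT-PCR-capillary electrophoresis.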

Chain of Retinoic acid receptor alpha (Homo sapiens) (P10276 whole entry, looked up): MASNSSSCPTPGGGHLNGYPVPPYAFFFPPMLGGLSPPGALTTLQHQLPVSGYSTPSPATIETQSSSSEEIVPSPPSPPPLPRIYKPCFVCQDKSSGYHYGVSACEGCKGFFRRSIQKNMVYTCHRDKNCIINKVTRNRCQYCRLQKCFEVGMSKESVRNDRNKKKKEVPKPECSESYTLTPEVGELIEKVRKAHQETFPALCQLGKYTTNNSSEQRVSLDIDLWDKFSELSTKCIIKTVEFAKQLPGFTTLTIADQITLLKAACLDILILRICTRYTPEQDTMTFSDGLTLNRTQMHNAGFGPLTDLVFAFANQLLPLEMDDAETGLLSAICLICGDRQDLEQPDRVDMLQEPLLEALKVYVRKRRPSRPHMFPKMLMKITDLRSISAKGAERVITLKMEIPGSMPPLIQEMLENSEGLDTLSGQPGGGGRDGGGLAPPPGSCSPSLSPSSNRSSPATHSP
Chain of CCAAT/enhancer-binding protein beta (Homo sapiens) (P17676 whole entry, looked up, the tested form may be a part): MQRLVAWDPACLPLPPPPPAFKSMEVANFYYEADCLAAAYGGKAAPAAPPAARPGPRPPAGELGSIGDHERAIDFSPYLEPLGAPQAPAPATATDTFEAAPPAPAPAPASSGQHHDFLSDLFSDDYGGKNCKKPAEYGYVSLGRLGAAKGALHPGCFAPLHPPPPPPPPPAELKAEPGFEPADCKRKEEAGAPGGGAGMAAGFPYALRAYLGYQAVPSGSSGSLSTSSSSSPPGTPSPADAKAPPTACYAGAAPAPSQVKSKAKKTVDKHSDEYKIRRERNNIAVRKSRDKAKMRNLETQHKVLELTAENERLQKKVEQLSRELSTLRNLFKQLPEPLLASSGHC
Chain of Transcription factor E2F1 (Homo sapiens) (Q01094 whole entry, looked up): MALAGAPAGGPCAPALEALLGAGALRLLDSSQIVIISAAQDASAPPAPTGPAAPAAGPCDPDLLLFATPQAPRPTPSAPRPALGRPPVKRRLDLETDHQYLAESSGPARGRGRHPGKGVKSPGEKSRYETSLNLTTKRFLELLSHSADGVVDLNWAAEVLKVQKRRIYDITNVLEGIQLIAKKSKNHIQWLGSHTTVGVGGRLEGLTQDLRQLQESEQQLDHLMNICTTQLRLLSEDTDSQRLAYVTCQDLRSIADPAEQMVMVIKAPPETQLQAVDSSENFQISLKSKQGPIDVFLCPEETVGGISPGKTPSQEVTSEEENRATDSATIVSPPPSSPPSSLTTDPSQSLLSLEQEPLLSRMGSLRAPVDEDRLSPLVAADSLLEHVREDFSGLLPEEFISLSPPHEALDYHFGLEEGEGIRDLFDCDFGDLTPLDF
Chain of Aryl hydrocarbon receptor (Homo sapiens) (P35869 whole entry, looked up): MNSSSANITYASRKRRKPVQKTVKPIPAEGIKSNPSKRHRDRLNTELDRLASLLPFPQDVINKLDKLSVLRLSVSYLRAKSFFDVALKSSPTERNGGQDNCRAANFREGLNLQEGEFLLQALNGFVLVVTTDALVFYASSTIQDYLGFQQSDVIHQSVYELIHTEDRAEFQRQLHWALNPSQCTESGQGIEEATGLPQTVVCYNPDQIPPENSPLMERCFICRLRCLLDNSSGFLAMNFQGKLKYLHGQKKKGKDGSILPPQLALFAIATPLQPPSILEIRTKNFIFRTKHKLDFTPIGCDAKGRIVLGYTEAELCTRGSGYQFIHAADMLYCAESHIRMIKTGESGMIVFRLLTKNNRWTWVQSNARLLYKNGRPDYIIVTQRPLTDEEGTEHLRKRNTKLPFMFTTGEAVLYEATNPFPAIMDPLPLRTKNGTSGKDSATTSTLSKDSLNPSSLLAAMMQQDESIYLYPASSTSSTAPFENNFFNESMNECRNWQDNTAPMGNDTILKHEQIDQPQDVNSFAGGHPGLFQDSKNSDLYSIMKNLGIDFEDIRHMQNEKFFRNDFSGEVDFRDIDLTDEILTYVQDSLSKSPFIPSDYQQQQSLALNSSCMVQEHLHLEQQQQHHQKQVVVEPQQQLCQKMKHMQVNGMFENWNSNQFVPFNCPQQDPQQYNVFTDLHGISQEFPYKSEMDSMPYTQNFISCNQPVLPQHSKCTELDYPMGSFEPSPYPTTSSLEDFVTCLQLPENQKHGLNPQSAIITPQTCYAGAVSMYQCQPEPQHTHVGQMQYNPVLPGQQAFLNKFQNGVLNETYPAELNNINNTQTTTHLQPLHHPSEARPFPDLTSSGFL

Turning to `CCOP(=O)(OCC)SCCSCC`, the compound was called inactive in [1], in assay [2], in assay [3], in [4], in assay [5] and in assay [6]. Moreover, the compound was called inactive in [7], in assay [8], in assay [9], in assay [10] and in assay [11].
On to `O=[N+]([O-])c1ccccc1O`, for which the compound was classed as inactive in assay [1], in [2], in assay [3], in assay [4], in assay [5] and in [6]. Besides, the call in [7], in assay [8], in [9], in assay [10] and in assay [11] was inactive.
Regarding `O=S(=O)(F)C(F)(F)C(F)(F)C(F)(F)C(F)(F)F`, the outcome in assay [1], in [2], in [4], in assay [5], in [7] and in assay [8] was inactive. In addition, the outcome in assay [12], in assay [9], in assay [13], in assay [10] and in [11] was inactive.
A word on the AC50: it is the concentration at which the activity in the assay is half-maximal. Turning to `CN(C)c1ccc(N=O)cc1`, the outcome in assay [1], in assay [2], in assay [6], in assay [7], in assay [8] and in assay [12] was inactive. The compound was called inactive in assay [9] and in assay [10]. Besides, the AC50 in assay [4] was 9.26 µM (active); in [5], 8.04 µM (active); in assay [13], 10.3 µM (active); in assay [11] it was 13.5 µM (active).
As for `COP(=S)(OC)Oc1cc(Cl)c(I)cc1Cl`, the AC50 is 29.6 µM (active) in [1]; 27.9 µM (active) in assay [2]; 46.6 µM (active) in assay [4]; 22.5 µM (active) in [7]; 34.7 µM (active) in assay [13]; 41.3 µM (active) in assay [11]. In addition, the compound was classed as inactive in [5], in assay [6], in assay [8], in [12] and in assay [10].
Take `Clc1cnc(Oc2ccc(Oc3ncc(Cl)cc3Cl)cc2)c(Cl)c1`: the call in [1], in [2], in assay [4], in assay [6], in assay [7] and in assay [8] was inactive. Also, the outcome in [12], in assay [9], in [13], in [10] and in [11] was inactive. For the same compound, the AC50 in assay [5] is 5.93 µM (active).
With `Cc1ccccc1OP(=O)(Oc1ccccc1)Oc1ccccc1`, the result in assay [1], in assay [2], in assay [5], in assay [7], in [13] and in assay [10] was inactive. Also, in assay [11], the compound was classed as inactive. The AC50 is 12.3 µM (active) in [4]; 47.9 µM (active) in assay [6]; 64.2 µM (active) in [8]; 32 µM (active) in assay [12]; 57.2 µM (active) in [9].
With `Oc1cccc(-c2ccccc2)c1`, the compound was classed as inactive in [1], in assay [2], in assay [4], in assay [5], in [7] and in [12]. In addition, the outcome in assay [9], in assay [13], in assay [10] and in assay [11] was inactive. For the same compound, the AC50 in [6] is 65.1 µM (active); in assay [8], 73.5 µM (active).
`CC(C)[C@H](C(=O)OC(C#N)c1cccc(Oc2ccccc2)c1)c1ccc(OC(F)F)cc1` (stereo partly specified): the compound was called inactive in assay [1], in assay [2], in [3], in assay [4], in assay [5] and in assay [7]. Also, the result in assay [8], in [9], in [13], in assay [10] and in assay [11] was inactive.
On to `C=C(C)C(=O)OCC(CC)CCCC` (stereo unspecified), for which the outcome in assay [1], in assay [2], in assay [4], in [5], in [6] and in [7] was inactive. The compound was classed as inactive in assay [8], in [12], in assay [13], in assay [10] and in [11].
For `C=C(C)[C@@H]1CC=C(C=O)CC1`, the outcome in assay [1], in assay [2], in assay [3], in assay [4], in [7] and in assay [8] was inactive. Moreover, the call in [12], in [9], in [13], in [10] and in assay [11] was inactive. For the same compound, the concentration at half-maximal activity (AC50) in assay [6] was 100 µM (active).
